Our source for the efficacy values is PubChem BioAssay (NCATS).

Entries with a potency or affinity are not part of this list. Calls of active or inactive are those of the source. No rule for the calls is given here.
Also: 0% is about no effect.

The conditions of this test: Ebola virus entry assay, green fluorescence channel.
`O=C1OC(c2ccc(O)c(S(=O)(=O)O)c2)(c2ccc(O)c(S(=O)(=O)O)c2)c2c(Br)c(Br)c(Br)c(Br)c21`: the efficacy was 32.9% (inactive).

In the case of `CCCNC(C)C(=O)Nc1c(C)csc1C(=O)OC` (centres undefined), the efficacy is 13% (inactive).

As for `CCC1(CC)C(=O)C=CNC1=O`, the efficacy is -31% (inactive).

Regarding `CC(=O)N(CC(O)CO)c1c(I)c(C(=O)NCCO)c(I)c(C(=O)NCC(O)CO)c1I` (centres undefined), the efficacy was -10.6% (inactive).

Turning to `NC(=O)c1ncn([C@@H]2O[C@H](CO)[C@@H](O)[C@H]2O)c1O`, the efficacy is -21.3% (inactive).

For the molecule `CC(C(=O)O)c1ccc(C(=O)c2ccccc2)s1` (centres undefined), the efficacy was -17.9% (inactive).

`C=C(C)[C@H]1CN[C@H](C(=O)O)[C@H]1CC(=O)O`: the efficacy was -11.7% (inactive).

Turning to `CCNC(=O)/C=C/c1cccc(Br)c1`, the efficacy was -12% (inactive).

Regarding `O=C(c1ccccc1)C(O)c1ccccc1` (centres undefined), the efficacy is 17.3% (inactive).

On to `NS(=O)(=O)c1cc2c(cc1Cl)NC(CC1CCCC1)NS2(=O)=O` (centres undefined), for which the efficacy is 19% (inactive).

Take `Cc1c(C(=O)NCCO)[n+](=O)c2ccccc2n1[O-]`: the efficacy is -17% (inactive).

As for `CC1(C)O[C@@H]2C[C@H]3[C@@H]4CCC5=CC(=O)C=C[C@]5(C)[C@@H]4[C@@H](O)C[C@]3(C)[C@]2(C(=O)CO)O1`, the efficacy is 50.6% (inactive).

`COc1cc(C(=O)OC(COCCC(C)C)CN2CCOCC2)cc(OC)c1OC` (centres undefined): the efficacy was 27.7% (inactive).

`Cc1nc2ccc(CN(C)c3ccc(C(=O)N[C@@H](CCC(=O)O)C(=O)O)s3)cc2c(=O)[nH]1`: the efficacy is 17.4% (inactive).

In the case of `C=CCN1C[C@H](C)N([C@H](c2ccc(C(=O)N(CC)CC)cc2)c2cccc(OC)c2)C[C@H]1C`, the efficacy was -18.5% (inactive).

Turning to `[N-]=[N+]=CC(=O)OC[C@H](N)C(=O)O`, the efficacy is 10.3% (inactive).

Regarding `O=c1cc(O)c(Cl)c[nH]1`, the efficacy was -17.7% (inactive).

For `O=C(O)C(S)C(S)C(=O)O` (centres undefined), the efficacy was -24.2% (inactive).

With `Cc1c(C(C)C)c(=O)n(-c2ccccc2)n1C`, the efficacy is 14.2% (inactive).

Regarding `O=C(CS(=O)Cc1ccco1)NC/C=C\COc1cc(CN2CCCCC2)ccn1` (centres undefined), the efficacy was 29.8% (inactive).

On to `CC(CC(C#N)(c1ccccc1)C(C)C)N(C)C` (centres undefined), for which the efficacy was -15% (inactive).

In the case of `Cc1ccccc1C(=O)Nc1ccc(C(=O)N2CCCC(N(C)C)c3ccccc32)cc1` (centres undefined), the efficacy was 11.8% (inactive).

As for `CCCCOC(=O)CC(CC(=O)OCCCC)(OC(C)=O)C(=O)OCCCC`, the efficacy is 21.9% (inactive).

Turning to `CC(=O)SCC(CC(=O)c1ccc(C)cc1)C(=O)O` (centres undefined), the efficacy is 17.3% (inactive).

With `CCCCCCCCCCCCSCCOCCO`, the efficacy was -41.3% (inactive).

Take `COc1cnc(NS(=O)(=O)c2ccc(N)cc2)nc1`: the efficacy is -24.4% (inactive).

For the molecule `CNC(=O)c1ccccc1Sc1ccc2c(/C=C/c3ccccn3)n[nH]c2c1`, the efficacy is 28.2% (inactive).

In the case of `CC1(C)O[C@@H]2C[C@H]3[C@@H]4C[C@H](F)C5=CC(=O)C=C[C@]5(C)[C@@]4(F)[C@@H](O)C[C@]3(C)[C@]2(C(=O)CO)O1`, the efficacy is 10.5% (inactive).

Take `CCN(Cc1ccncc1)C(=O)C(CO)c1ccccc1` (centres undefined): the efficacy was -24.3% (inactive).

On to `CCN1CCC[C@H]1CNC(=O)c1c(OC)ccc(Br)c1OC`, for which the efficacy was -13.7% (inactive).

As to `Cn1c(=O)c2[nH]c(Br)nc2n(C)c1=O`, the efficacy was -24.3% (inactive).

Consider `Nc1ccc(C(=O)OCC(O)CO)cc1` (centres undefined), for which the efficacy is 18.5% (inactive).

As for `CCN(CC)CCNC(=O)c1cc(S(C)(=O)=O)ccc1OC`, the efficacy was -10.9% (inactive).

As to `NCCNCCNCCN`, the efficacy was 15% (inactive).

`CC(C)CCCC(C)NCCC(C)C` (centres undefined): the efficacy is -17.9% (inactive).

With `O=C(O)Cc1sc(-c2ccccc2)nc1-c1ccc(Cl)cc1`, the efficacy is -17.4% (inactive).

With `Cc1ccnc(NS(=O)(=O)c2ccc(N)cc2)n1`, the efficacy was -24.3% (inactive).

Regarding `CC(=O)Oc1cccc2c1C(=O)c1c(OC(C)=O)cc(C(=O)O)cc1C2=O`, the efficacy is -17.1% (inactive).

As to `O=[N+]([O-])c1ccc(/C=N\O)o1`, the efficacy was 8.52% (inactive).
